Source: PubChem BioAssay (National Center for Advancing Translational Sciences (NCATS))
IP6K1 inh: Primary qHTS assay for small molecule inhibitors of Inositol hexaphosphate kinase 1 (IP6K1) | hit rate 0.81% among 140,000 | activity change, % (series mostly up to about 58 µM) | AID 1645851, 2021 | Inositol hexakisphosphate kinase 1 (Homo sapiens), Q92551 | IP6K1 kinase, ADP-Glo luminescence, 2 h; active compounds read low; in the data active = activity change below about -25%; note: % is set by controls: 0 for no effect and ±100 for the full control effect
Target sequence (Q92551 whole entry, looked up): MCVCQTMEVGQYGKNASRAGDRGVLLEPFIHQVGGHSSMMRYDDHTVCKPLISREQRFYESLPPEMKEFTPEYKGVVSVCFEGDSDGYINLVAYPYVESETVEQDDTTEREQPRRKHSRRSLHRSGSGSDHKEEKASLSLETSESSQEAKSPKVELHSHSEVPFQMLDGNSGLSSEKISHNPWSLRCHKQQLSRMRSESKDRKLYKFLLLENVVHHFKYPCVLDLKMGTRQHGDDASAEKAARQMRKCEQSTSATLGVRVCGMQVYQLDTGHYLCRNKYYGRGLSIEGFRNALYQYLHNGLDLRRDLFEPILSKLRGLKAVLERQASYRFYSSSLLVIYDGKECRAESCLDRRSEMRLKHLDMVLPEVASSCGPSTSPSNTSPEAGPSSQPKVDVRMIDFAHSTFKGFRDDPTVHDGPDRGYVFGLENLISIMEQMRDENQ
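ADP-Glo luminescence measures ADP made by human IP6K1 during a 2 h RT reaction with ATP/IP6 (mix at 1.3 mM/130 uM); top library doses 57.5 and 19.1 uM final.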
KDM5B inhibitor: Primary screen for KDM5B Histone Demethylases FDH-coupled qHTS; Lysine-specific demethylase 5B (Homo sapiens), Q9UGL1; KDM5B demethylase, FDH-coupled NADH fluorescence (FDH is formaldehyde dehydrogenase); Potency, µM (top dose mostly 57.7 µM), usual class: inhibitors; hit rate 2.6% among 220,000; AID 1347165, 2019; active = well fitted inhibition curve with a large enough effect; inconclusive = small, poorly fitted or top-dose-only effect; inactive = no such curve, though single readings can be large or run the other way; note: potency is the fitted concentration of half-maximal effect; 0% is about no effect; nearly all actives have a fitted effect of over 70% in size
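qHTS format, multiple compound concentrations. Buffer 50 mM HEPES pH 7.5/0.01% Tween-20; 200 nM KDM5BΔAP final; 10 min compound preincubation; substrate-mix levels 12.5 µM peptide, 25 µM α-KG, 0.25 mM NAD⁺; 30 min RT; ΔRFU.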
* = called active by the depositor; i = inactive; u = inconclusive; x = not tested or not shown; ! = a repeat was not active. A selection: hits, their analogues and other compounds. The true share with any hit is near 2.8%.

SMILES | IP6K1 inh | KDM5B inhibitor
CN(C)C(=N)c1ccc(N(C)C)cc1 | x | i
O=C(NCc1nnc2ccc(-c3ccccc3)nn12)c1ccccc1F | 15.5 | 28.2µM*
O=C(Nc1ccc(Cl)nc1)c1ccn2nccc2c1 | 0.7 | u
COCc1cn(C[C@H]2C[C@@H](NCc3cccnc3)[C@H](O)[C@@H]2O)nn1 | 5.1 | 35.5µM*
O=C(CSc1nnnn1C1CC1)c1ccc(-c2ccccc2)cc1 | x | i
CC(C)(C)c1cc(CC2(NCc3ccc(OC(F)(F)F)cc3)COC2)no1 | -4.1 | i
COc1ccccc1CCNC(=O)CSc1ccccc1C(=O)OCC(=O)C(C)(C)C | x | i
CCOCCCNC(=O)c1cccc(C#N)c1 | x | i
COc1ccc(-c2noc(-c3ccc(N4CCCOCC4)nc3)n2)cc1 | 0.7 | 31.6µM*
Nc1nc2c(c(C(=O)N[C@H](c3ccccn3)C3CC(O)C3)n1)CCCC2 (stereo partly specified) | 35.1 | 28.2µM*
COc1cccc(-c2ccnc3c(-c4ccc(F)cc4)c(C)nn23)c1 | 18.5 | i
CN1CCOc2c(C(=O)NCc3cnn(C)c3)cc(-c3cccnc3)cc21 | -7.1 | i
CN1CCN(C)c2cnc(-c3ccc(C(=O)N(C)C)cc3)cc2C1 | -7.4 | 35.5µM*
COc1cc(OC)cc(-c2onc(C)c2C(=O)NC2Cc3ccccc3C2)c1 | 1.7 | i
CCOC(=O)C1(Cc2ccc(Cl)cc2)CCN(C(=O)c2cc(C)oc2C)CC1 | 1.9 | 31.6µM*
CC(C)NC(=O)N1CCN(C(=O)NC2CCCCC2)[C@@H](C(=O)N[C@H](Cc2c[nH]c3ccccc23)C(N)=O)C1 | 1.4 | i
COc1ccc(N2CC(c3noc(-c4ccc(N(C)C)cc4)n3)CC2=O)cc1 (stereo unspecified) | 4.6 | 35.5µM*
CCS(=O)(=O)c1ccc2oc(Nc3ccc(OC(F)(F)F)cc3)nc2c1 | x | i
O=C(NCc1ccccc1)[C@@H]1CCCN1c1nccc(Nc2ccccc2Cl)n1 | 3.6 | x
COc1cccc(-c2cnc3n[nH]c(-c4ccc(F)cc4C)c3n2)c1 | 24.5 | u
O=C(NC1CCN(c2cc(-c3ccc(F)cc3)[nH]n2)CC1)c1c[nH]c2ccccc12 | 22.9 | i
Cc1nn(-c2ccccc2)c2c1C(C(C)C)N(C1CCN([S+](=O)([O-])c3ccccc3)C1)C2=O (stereo unspecified) | 3.4 | x
COc1ccc(CNC(=O)c2ccc(Cn3ccn4nc5c(c4c3=O)CCCC5)cc2)cc1OC | 5.9 | u
O=C(NCc1ccc(F)c(F)c1)c1nc2sccn2c1-c1ccc(F)cc1 | 15.4 | x
CC(C)C1CN(C(=O)OC(C)(C)C)CCN1 (stereo unspecified) | -0.5 | i
SMILES | IP6K1 inh | KDM5B inhibitor
N#Cc1cc([N+](=O)[O-])ccc1Nc1ccc2c(c1)CCC2 | x | i
CC(C)c1ccc(-c2nc(-c3cccnn3)no2)c(=O)[nH]1 | 16.4 | 22.4µM*
CNC(=O)c1cc(Br)cn2ccnc12 | 3.4 | 35.5µM*
COc1ccc(NC(=O)c2cc3n(n2)CC(c2ccc4c(c2)OCO4)OC3)cc1 (stereo unspecified) | 28.0 | u
CN(C)c1ccc(-c2nnc([C@H]3CCN(CC4CC4)C3)o2)cc1 | 5.4 | 31.6µM*
Cn1nc(C(=O)NCc2nnc3ccc(-c4ccccc4)nn23)c2ccccc21 | 30.4 | u
Cc1ccc(CNC(=O)c2ccc(-c3ccc(N4CCSCC4)nc3)cc2)o1 | -6.1 | i
Nc1cc(N2CC[C@@H](N3CCN(CCc4ccccc4)CC3)[C@H](O)C2)nc(N)n1 | -5.7 | 4.47µM*
Cc1ccc(-c2nnc3ccc(NC4CCCCC4)nn23)nc1 | -7.7 | u
COCC(=O)Nc1ccc(-c2c(-c3ccccc3OC)nn(-c3ccc(C)cc3)c2OC(C)=O)cc1 | 21.5 | 22.4µM*
Cn1cc(-c2cn(C)c(=O)n3cc(CNc4ccccc4)nc23)cn1 | -7.6 | i
O=C(Nc1ccccc1)[C@@H]1C[C@@H](c2cccc(C(F)(F)F)c2)N(CC2CCOCC2)C1 | 2.3 | u
FC(F)(F)c1ccc2nc([C@H]3CCN(CC4CC4)C3)[nH]c2c1 | 7.1 | i
COc1ccc(-c2cc(-c3ccc4cn[nH]c4c3)cn3cncc23)cc1 | -0.5 | u
COc1ccc(C)cc1NC(=O)N1CCC(N2CC3CC(C2)[C@H]2CCCC(=O)N2C3)CC1 (stereo partly specified) | 4.8 | i
CCNC(=O)N1CCc2c(sc3ncnc(NCC)c23)C1 | 4.3 | 31.6µM*
Cc1cc(C)cc(-c2ccc(CN3CCCC3C(=O)N3CCCC(C)C3)cc2)c1 (stereo unspecified) | -4.7 | x
COc1ccc(-c2cc(C(=O)Nc3ccccc3Cl)c3cnn(C)c3n2)cc1 | 7.4 | x
Cc1noc(C)c1Cc1ccc(C(=O)N2CCc3c(nc4cc(-c5ccccc5)[nH]n4c3=O)C2)o1 | 0.8 | u
COc1ccc(-c2cc(-c3cccc(CO)c3)cn3cncc23)cc1 | -17.2 | u
CCOC(=O)C1CCN(C(=O)c2cn3cc(-c4ccc(OC)cc4)sc3n2)CC1 | 5.5 | x
Cc1nc2scc(CC(=O)NC(C)C)n2c(=O)c1-c1cc(C)n(-c2ccc(C(C)C)cc2)n1 | 10.7 | u
Fc1cccc(-c2nc(CSc3ncn[nH]3)co2)c1 | x | i
CCOc1cccc(-c2noc(-c3ncn4c3COC(c3ccc(OC)cc3)C4)n2)c1 (stereo unspecified) | 3.1 | i
COCCC(=O)N1CC2(CCCCC2)CC1COc1ccc(OC)cc1 (stereo unspecified) | 18.2 | x
SMILES | IP6K1 inh | KDM5B inhibitor
Cc1cn2nc(C(=O)NCc3ccc(Br)cc3)cc2c(N2CCCC2)n1 | -2.5 | 28.2µM*
CN(C)C(=O)N1CCCn2nc(CNC(=O)c3sccc3N)cc2C1 | 21.2 | 35.5µM*
COC(=O)C(C)(C)NC(=O)CCNC(=O)C1CCCC1 | x | i
O=C(NC1CCN(c2nc3ncccc3o2)C1)C1CCCC1 (stereo unspecified) | 13.4 | x
CNC(=O)c1cc(C2CC2)nc2onc(C3CCN(C(=O)c4ccc(C(F)(F)F)cc4)C3)c12 (stereo unspecified) | -12.1 | x
C=C(C)Cn1c(N2CCN(c3ccccc3)CC2)nc2c1c(=O)n(C)c(=O)n2C | x | i
COc1ccc(F)cc1-c1ccc(CN2CCCCC2C(=O)N2CCN(c3ncccn3)CC2)cc1 (stereo unspecified) | -7.4 | x
CC1(C(=O)NCC2CC2)CCCc2cnc(NCc3ccccc3)nc21 (stereo unspecified) | 0.1 | 35.5µM*
CNC(=O)c1cc(C2CC2)nc2onc(C3CCCN3[S+](C)(=O)[O-])c12 (stereo unspecified) | -2.5 | x
CCOc1ccc(NC(=O)NC(C)c2ccc(Cl)s2)cc1 (stereo unspecified) | x | i
CNC(=O)[C@@H]1CN(C(=O)c2cc3cc(OC)ccc3[nH]2)C[C@H]1COC | 6.6 | 31.6µM*
Cc1nc2c(-c3ccccc3)c(C)nn2c(C)c1CCC(=O)NCc1ccccc1Cl | 23.5 | u
O=C(c1cccc(Cl)c1)N1CCC(C(=O)N2CCC(N3Cc4ccccc4C3=O)CC2)CC1 | 24.5 | x
O=C(c1ccc2cc[nH]c2c1)N1C[C@@H](CO)[C@H](c2nc(C3CC3)no2)C1 | -3.8 | 31.6µM*
Cc1noc([C@@H]2CN(C(=O)c3ccc4cc[nH]c4c3)C[C@H]2CO)n1 | -5.0 | 25.1µM*
CCCn1cc(C2CCN(S(=O)(=O)c3c(C)cc(C)cc3C)CC2)c2ccccc21 | 26.8 | u
